# Assay results published in article PMC7862700, “An all-to-all approach to the identification of sequence-specific readers for epigenetic DNA modifications on cytosine”.
# Tests used:
# Test in all cases: DAPPL (digital affinity profiling via proximity ligation, sequencing); 10 mM Tris-HCl pH 7.5, 50 mM NaCl, 1 mM DTT, 4% glycerol, room temperature, 30 min; GST-TFs on glutathione beads, 16-mer random dsDNA library, 0.1% formaldehyde crosslink after washing; high values mean tight binding
# [1] = molecular target: T1, FLI1 (Homo sapiens, UniProt Q01543 1-452); details: protein: recombinant; tags: N-terminal GST; dsDNA, one strand shown
# T1 sequence: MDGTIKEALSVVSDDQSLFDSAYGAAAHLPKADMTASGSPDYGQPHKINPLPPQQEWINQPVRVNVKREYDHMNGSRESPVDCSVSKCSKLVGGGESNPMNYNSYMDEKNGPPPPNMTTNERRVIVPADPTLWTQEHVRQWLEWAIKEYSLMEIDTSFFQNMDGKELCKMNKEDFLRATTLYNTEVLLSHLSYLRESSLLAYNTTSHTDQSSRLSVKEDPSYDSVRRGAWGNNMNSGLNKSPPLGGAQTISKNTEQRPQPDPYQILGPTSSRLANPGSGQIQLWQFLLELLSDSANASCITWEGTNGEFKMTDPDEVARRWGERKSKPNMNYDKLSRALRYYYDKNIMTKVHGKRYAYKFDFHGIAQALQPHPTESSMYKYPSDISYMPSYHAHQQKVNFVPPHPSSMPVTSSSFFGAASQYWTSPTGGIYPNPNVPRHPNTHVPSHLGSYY
# Summary of the method: (§1)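 Pools of DNA-barcoded human transcription factors, expressed in yeast as GST fusions on glutathione beads and combined with a tag-only sample, were incubated with 200 nmole of a 16-mer random double-stranded DNA library. Incubation took 30 min at room temperature in Tris/NaCl/DTT/glycerol buffer and was followed by washing, 0.1% formaldehyde crosslinking, proximity ligation (BsaI/T4 ligase, 1 h, 37 °C), PCR amplification and sequencing on an Illumina NextSeq500. Binding signal is the ratio of a hexamer's read frequency for a factor to its frequency for the tag-only sample.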
# [2] = molecular target: T2, ELK1 (Homo sapiens, UniProt P19419 1-428); details: protein: recombinant; tags: N-terminal GST; dsDNA, one strand shown
# T2 sequence: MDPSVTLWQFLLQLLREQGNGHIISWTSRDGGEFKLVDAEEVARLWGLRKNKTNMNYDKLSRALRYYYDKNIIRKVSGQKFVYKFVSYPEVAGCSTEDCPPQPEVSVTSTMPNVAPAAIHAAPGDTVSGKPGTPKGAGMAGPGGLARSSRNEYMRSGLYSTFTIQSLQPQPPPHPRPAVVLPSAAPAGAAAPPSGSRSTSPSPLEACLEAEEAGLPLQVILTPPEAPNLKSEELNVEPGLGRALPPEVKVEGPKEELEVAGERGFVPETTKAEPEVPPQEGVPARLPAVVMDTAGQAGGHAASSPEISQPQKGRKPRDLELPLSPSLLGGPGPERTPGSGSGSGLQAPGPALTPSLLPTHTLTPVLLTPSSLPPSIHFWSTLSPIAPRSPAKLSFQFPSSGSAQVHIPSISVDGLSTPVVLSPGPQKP
# Summary of the method: as §1
# [3] = molecular target: T3, GABPA (Homo sapiens, UniProt Q06546 1-454); details: protein: recombinant; tags: N-terminal GST; dsDNA, one strand shown
# T3 sequence: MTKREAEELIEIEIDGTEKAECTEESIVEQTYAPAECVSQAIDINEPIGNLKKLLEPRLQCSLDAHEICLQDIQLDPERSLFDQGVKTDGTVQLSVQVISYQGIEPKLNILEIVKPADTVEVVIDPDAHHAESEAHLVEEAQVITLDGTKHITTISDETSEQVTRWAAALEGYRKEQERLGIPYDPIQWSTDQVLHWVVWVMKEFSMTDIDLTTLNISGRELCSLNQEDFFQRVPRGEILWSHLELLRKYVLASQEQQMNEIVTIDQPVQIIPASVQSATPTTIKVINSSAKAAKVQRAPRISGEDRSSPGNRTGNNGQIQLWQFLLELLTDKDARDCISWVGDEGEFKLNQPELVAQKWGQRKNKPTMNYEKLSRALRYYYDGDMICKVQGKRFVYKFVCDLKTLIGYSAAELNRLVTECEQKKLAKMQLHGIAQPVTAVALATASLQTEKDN
# Summary of the method: as §1
# [4] = molecular target: T4, ERG (Homo sapiens, UniProt P11308 1-479); details: protein: recombinant; tags: N-terminal GST; dsDNA, one strand shown
# T4 sequence: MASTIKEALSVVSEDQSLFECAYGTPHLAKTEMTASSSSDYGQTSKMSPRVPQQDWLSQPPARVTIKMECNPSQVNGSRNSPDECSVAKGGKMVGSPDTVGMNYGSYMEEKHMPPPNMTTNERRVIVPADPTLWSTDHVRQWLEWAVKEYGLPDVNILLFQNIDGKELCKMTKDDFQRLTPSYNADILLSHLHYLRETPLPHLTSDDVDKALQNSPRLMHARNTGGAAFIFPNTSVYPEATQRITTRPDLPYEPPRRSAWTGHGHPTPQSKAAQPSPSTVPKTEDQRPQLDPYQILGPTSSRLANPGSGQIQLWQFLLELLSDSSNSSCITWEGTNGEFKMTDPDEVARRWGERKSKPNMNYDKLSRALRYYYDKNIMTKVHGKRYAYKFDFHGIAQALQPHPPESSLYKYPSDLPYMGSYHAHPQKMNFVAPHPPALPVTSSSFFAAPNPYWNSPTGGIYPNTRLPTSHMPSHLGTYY
# Summary of the method: as §1
# [5] = molecular target: ELF1 (Homo sapiens, UniProt P32519 1-619); details: protein: recombinant; tags: N-terminal GST; dsDNA, one strand shown
# ELF1, sequence (P32519 whole entry): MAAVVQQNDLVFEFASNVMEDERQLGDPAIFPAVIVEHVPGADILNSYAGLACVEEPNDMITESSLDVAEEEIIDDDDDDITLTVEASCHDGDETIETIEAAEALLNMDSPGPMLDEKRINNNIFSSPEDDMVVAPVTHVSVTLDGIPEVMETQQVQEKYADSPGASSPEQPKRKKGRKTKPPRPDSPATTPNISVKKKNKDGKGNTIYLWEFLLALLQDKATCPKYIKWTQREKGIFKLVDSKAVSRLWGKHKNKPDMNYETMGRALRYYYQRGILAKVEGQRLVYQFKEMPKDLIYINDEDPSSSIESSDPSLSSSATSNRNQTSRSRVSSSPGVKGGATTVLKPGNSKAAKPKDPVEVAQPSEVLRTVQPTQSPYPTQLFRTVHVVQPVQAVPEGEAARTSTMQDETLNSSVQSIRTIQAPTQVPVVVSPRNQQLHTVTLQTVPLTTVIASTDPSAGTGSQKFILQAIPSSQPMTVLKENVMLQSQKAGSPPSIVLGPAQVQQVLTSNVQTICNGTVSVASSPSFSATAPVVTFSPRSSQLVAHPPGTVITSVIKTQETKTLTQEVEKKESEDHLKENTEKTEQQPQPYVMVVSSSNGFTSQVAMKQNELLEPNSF
# Summary of the method: as §1
# [6] = molecular target: T5, EHF (Homo sapiens, UniProt Q9NZC4 1-300); details: protein: recombinant; tags: N-terminal GST; dsDNA, one strand shown
# T5 sequence: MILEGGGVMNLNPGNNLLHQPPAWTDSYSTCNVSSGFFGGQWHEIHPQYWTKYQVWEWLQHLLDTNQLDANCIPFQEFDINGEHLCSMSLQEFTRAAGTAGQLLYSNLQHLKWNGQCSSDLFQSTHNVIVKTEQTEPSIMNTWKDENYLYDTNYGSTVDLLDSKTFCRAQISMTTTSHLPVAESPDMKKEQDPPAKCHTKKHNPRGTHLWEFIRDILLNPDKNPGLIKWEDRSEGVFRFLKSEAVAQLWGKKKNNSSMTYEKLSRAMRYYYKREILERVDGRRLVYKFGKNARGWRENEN
# Summary of the method: as §1
# [7] = molecular target: SPI1 (Homo sapiens, UniProt P17947 1-270); details: protein: recombinant; tags: N-terminal GST; dsDNA, one strand shown
# Summary of the method: as §1
# [8] = molecular target: SPIB (Homo sapiens, UniProt Q01892 1-262); details: protein: recombinant; tags: N-terminal GST; dsDNA, one strand shown
# SPIB, sequence (Q01892 whole entry): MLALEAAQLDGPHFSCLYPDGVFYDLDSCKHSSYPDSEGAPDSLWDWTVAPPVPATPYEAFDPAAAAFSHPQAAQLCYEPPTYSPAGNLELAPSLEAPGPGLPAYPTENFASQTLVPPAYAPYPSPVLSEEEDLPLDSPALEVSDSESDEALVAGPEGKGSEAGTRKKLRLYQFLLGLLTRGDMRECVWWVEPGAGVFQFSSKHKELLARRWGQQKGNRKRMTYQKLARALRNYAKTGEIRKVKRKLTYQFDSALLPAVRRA
# Summary of the method: as §1
# [9] = molecular target: T6, ELK3 (Homo sapiens, UniProt P41970 1-407); details: protein: recombinant; tags: N-terminal GST; dsDNA, one strand shown
# T6 sequence: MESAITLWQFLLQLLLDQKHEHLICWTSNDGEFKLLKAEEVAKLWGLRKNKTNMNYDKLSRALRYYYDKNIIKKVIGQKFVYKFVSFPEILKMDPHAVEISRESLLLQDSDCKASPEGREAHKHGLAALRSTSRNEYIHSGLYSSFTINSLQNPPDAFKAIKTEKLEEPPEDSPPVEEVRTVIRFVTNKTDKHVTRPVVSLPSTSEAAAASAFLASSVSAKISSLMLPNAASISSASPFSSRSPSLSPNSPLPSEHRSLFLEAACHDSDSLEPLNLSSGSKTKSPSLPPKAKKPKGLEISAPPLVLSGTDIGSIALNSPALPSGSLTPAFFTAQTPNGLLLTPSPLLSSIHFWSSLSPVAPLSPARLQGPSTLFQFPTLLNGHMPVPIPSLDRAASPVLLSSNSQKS
# Summary of the method: as §1
# [10] = molecular target: T7, FEV (Homo sapiens, UniProt Q99581 1-238); details: protein: recombinant; tags: N-terminal GST; dsDNA, one strand shown
# T7 sequence: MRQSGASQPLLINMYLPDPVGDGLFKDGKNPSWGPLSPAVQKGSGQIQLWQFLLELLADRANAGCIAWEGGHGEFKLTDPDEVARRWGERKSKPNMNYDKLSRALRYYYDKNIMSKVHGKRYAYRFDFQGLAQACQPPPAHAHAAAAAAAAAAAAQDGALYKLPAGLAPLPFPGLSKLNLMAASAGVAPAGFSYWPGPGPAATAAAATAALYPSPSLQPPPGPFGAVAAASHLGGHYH
# Summary of the method: as §1
# [11] = molecular target: ETV5 (Homo sapiens, UniProt P41161 1-510); details: protein: recombinant; tags: N-terminal GST; dsDNA, one strand shown
# ETV5, sequence (P41161 whole entry): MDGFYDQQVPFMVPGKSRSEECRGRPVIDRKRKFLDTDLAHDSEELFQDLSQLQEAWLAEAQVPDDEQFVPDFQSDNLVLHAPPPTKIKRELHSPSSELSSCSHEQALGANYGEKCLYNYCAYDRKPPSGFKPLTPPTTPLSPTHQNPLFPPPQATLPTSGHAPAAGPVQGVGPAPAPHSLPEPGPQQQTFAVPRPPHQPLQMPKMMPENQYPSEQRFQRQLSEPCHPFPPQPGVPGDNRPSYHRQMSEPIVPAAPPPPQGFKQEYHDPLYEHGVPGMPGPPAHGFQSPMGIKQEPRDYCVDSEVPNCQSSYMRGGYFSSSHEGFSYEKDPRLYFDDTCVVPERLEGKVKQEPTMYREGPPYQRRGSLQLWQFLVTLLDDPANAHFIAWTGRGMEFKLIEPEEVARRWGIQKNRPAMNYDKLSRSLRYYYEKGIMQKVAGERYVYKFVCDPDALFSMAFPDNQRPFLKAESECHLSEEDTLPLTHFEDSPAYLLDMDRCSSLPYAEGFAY
# Summary of the method: as §1
# [12] = molecular target: HSF1 (Homo sapiens, UniProt Q00613 1-529); details: protein: recombinant; tags: N-terminal GST; chain copies: 3; dsDNA, one strand shown
# HSF1, sequence (Q00613 whole entry): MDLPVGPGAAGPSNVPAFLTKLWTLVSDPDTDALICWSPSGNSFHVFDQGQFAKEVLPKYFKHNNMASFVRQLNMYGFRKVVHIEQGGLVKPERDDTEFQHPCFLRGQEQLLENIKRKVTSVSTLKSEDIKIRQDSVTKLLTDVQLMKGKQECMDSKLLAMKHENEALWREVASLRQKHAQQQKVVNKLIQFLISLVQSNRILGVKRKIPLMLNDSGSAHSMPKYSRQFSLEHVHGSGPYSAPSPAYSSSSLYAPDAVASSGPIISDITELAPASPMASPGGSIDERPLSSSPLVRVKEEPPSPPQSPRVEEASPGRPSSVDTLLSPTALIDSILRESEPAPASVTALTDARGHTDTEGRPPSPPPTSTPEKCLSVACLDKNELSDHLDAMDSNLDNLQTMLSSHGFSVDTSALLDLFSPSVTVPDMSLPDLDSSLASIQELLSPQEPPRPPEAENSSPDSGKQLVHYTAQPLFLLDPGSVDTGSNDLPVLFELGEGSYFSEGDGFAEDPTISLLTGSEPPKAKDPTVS
# Summary of the method: as §1
# [13] = molecular target: T8, SPIC (Homo sapiens, UniProt Q8N5J4 1-248); details: protein: recombinant; tags: N-terminal GST; dsDNA, one strand shown
# T8 sequence: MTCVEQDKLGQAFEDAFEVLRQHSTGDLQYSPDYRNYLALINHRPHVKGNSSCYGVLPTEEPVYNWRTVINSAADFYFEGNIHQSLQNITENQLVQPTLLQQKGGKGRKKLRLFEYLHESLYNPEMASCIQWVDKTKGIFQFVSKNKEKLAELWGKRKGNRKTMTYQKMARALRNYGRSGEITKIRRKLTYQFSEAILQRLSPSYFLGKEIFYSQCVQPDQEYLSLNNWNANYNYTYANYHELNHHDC
# Summary of the method: as §1
# [14] = molecular target: ELF4 (Homo sapiens, UniProt Q99607 1-663); details: protein: recombinant; tags: N-terminal GST; dsDNA, one strand shown
# ELF4, sequence (Q99607 whole entry): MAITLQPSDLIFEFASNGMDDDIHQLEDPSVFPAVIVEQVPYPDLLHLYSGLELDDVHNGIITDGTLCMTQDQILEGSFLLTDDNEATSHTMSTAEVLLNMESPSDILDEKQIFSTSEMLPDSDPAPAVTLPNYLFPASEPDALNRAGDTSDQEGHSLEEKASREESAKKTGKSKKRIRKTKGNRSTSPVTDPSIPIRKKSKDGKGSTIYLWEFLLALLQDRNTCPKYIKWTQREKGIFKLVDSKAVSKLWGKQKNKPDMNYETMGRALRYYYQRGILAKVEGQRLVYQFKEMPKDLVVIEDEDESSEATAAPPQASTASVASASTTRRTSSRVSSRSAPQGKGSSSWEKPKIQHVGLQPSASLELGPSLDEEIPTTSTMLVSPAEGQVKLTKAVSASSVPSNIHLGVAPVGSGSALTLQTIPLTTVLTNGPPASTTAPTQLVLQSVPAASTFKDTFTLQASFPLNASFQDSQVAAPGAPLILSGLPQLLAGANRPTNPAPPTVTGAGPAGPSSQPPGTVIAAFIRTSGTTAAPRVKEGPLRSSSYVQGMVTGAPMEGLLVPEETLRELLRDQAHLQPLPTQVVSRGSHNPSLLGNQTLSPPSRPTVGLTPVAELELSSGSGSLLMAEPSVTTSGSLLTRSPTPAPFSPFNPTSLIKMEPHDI
# Summary of the method: as §1
# [15] = molecular target: T9, ELK4 (Homo sapiens, UniProt P28324-2 1-405); details: protein: recombinant; tags: N-terminal GST; dsDNA, one strand shown
# T9 sequence: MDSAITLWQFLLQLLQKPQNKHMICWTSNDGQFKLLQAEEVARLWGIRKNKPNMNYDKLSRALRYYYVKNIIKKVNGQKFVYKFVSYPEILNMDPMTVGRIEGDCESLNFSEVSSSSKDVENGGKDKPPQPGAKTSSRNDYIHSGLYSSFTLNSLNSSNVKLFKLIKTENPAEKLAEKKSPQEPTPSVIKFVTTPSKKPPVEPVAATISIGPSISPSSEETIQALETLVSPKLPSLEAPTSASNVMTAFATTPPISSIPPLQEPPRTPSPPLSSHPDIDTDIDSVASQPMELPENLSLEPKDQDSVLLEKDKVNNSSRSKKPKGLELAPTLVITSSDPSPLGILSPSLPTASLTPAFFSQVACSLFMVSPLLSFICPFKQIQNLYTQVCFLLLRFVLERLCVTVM
# Summary of the method: as §1
# [16] = molecular target: T10, ETV2 (Homo sapiens, UniProt O00321 1-342); details: protein: recombinant; tags: N-terminal GST; dsDNA, one strand shown
# T10 sequence: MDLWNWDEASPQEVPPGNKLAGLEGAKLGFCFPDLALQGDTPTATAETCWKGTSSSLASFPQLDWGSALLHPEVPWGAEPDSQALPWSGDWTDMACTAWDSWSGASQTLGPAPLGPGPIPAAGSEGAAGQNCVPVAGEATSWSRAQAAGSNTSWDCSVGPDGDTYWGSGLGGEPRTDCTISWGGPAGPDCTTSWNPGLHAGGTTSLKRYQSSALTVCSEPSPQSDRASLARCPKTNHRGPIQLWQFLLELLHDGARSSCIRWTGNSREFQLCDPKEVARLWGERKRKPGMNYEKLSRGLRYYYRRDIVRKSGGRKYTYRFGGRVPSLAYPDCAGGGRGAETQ
# Summary of the method: as §1
# [17] = molecular target: T11, ELF3 (Homo sapiens, UniProt P78545 1-371); details: protein: recombinant; tags: N-terminal GST; dsDNA, one strand shown
# T11 sequence: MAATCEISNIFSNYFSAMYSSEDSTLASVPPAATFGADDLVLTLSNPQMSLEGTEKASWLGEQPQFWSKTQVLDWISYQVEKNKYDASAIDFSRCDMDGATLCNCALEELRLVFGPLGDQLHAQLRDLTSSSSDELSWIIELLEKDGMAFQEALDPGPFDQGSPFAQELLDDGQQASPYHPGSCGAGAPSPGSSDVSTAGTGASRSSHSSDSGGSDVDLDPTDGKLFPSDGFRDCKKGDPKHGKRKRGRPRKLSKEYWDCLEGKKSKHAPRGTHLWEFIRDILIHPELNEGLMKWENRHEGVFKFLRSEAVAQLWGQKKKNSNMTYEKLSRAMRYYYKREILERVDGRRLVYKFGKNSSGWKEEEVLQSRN
# Summary of the method: as §1
# [18] = molecular target: CRX (Homo sapiens, UniProt O43186 1-299); details: protein: recombinant; tags: N-terminal GST; dsDNA, one strand shown
# CRX, sequence (O43186 whole entry): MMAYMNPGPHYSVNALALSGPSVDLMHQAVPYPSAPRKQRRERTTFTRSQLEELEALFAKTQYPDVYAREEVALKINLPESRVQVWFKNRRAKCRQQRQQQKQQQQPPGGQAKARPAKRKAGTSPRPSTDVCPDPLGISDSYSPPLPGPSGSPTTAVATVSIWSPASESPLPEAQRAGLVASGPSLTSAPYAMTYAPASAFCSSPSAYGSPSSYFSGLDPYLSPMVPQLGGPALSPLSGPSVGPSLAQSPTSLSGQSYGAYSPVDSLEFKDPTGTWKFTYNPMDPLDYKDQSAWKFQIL
# Summary of the method: as §1
# [19] = molecular target: ETV1 (Homo sapiens, UniProt P50549 1-477); details: protein: recombinant; tags: N-terminal GST; dsDNA, one strand shown
# ETV1, sequence (P50549 whole entry): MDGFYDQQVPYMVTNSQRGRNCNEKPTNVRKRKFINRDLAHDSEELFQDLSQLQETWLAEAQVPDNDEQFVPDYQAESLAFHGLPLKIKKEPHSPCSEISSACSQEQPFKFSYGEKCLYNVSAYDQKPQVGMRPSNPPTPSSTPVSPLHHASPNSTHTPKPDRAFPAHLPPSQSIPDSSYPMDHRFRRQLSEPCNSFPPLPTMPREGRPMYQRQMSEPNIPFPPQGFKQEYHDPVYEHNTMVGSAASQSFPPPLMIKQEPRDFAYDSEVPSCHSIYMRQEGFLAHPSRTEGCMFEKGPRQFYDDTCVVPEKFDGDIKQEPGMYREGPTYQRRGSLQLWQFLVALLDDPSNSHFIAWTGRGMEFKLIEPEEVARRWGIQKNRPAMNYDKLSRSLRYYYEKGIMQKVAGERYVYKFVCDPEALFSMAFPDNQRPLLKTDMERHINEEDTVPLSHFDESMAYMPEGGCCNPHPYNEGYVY
# Summary of the method: as §1
sequence,measurement,setting,value
TTGATA,binding signal,[1],"1.23 fold enrichment (6-mer frequency, TF over GST control)"
same,binding signal,[2],"1.29 fold enrichment (6-mer frequency, TF over GST control)"
same,binding signal,[3],"1.31 fold enrichment (6-mer frequency, TF over GST control)"
same,binding signal,[4],"1.17 fold enrichment (6-mer frequency, TF over GST control)"
same,binding signal,[5],"1.24 fold enrichment (6-mer frequency, TF over GST control)"
same,binding signal,[6],"1.14 fold enrichment (6-mer frequency, TF over GST control)"
same,binding signal,[7],"1.14 fold enrichment (6-mer frequency, TF over GST control)"
same,binding signal,[8],"1.08 fold enrichment (6-mer frequency, TF over GST control)"
same,binding signal,[9],"1.01 fold enrichment (6-mer frequency, TF over GST control)"
same,binding signal,[10],"1.13 fold enrichment (6-mer frequency, TF over GST control)"
same,binding signal,[11],"1.15 fold enrichment (6-mer frequency, TF over GST control)"
same,binding signal,[12],"1.19 fold enrichment (6-mer frequency, TF over GST control)"
same,binding signal,[13],"1.36 fold enrichment (6-mer frequency, TF over GST control)"
same,binding signal,[14],"1.29 fold enrichment (6-mer frequency, TF over GST control)"
same,binding signal,[15],"1.42 fold enrichment (6-mer frequency, TF over GST control)"
same,binding signal,[16],"1.23 fold enrichment (6-mer frequency, TF over GST control)"
same,binding signal,[17],"1.03 fold enrichment (6-mer frequency, TF over GST control)"
same,binding signal,[18],"1.53 fold enrichment (6-mer frequency, TF over GST control)"
same,binding signal,[19],"1.25 fold enrichment (6-mer frequency, TF over GST control)"
